# Sfp PPTase inh: Sfp phosphopantetheinyl transferase inhibition; Biochemical Sfp PPTase activity, qHTS; Potency, µM, without a hit: largest response in the series, negative = inhibition, usual class: inhibitors; 310,000 tested, 3.5% active; Q9F4F7; AID 1490;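 note: the enzyme is Sfp with the accession as filed and its product quenches rhodamine fluorescence; 0% = enzyme reaction without inhibitor and -100% = no enzyme wells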
#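 Reaction rates are the 30-min fluorescence difference (ex 525, em 598 nm) in wells containing 15 nM Sfp, 5 uM rhodamine-CoA and 12.5 uM BHQ-2-YbbR at pH 7.6 with 10 mM MgCl2.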
# BAZ2B inh: inhibitors of human BAZ2B bromodomain; Q9UIF8; AlphaScreen BAZ2B-H3K14Ac peptide displacement; Potency, µM (titrated, usually from 114 µM), without a hit: top-dose activity change, negative = inhibition, most hits filed as inhibitors; 360,000 tested, 4.4% active; AID 504333; note: % is set by controls: 0 for no effect and ±100 for the full control effect; nearly all actives have a fitted effect of over 60% in size
#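 Multi-concentration screen (max 110 uM) measuring displacement of acetylated histone H3 peptide from BAZ2B by AlphaScreen, using 50 nM protein, 50 nM peptide and 10 ug/mL streptavidin donor plus Ni-chelate acceptor beads.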
# HP1b binding inh: blocks HP1-beta chromodomain binding to methylated histone tails; AlphaScreen HP1-beta / biotin-H3K9me3 peptide binding; Potency, µM (series often up to 114 µM), inactives show at the highest dose activity change, negative = inhibition, actives largely listed as inhibitors; 390,000 tested, 0.56% active; note: nearly all actives have a fitted effect of over 70% in size
# Target sequence (P83916 whole entry, looked up): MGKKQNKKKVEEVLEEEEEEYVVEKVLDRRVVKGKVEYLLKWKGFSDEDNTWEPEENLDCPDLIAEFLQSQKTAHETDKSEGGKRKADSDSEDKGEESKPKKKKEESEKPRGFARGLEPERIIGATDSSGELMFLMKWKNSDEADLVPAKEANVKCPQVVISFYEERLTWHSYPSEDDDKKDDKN
#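 Compound inhibition of the preformed complex between 50 nM HP1-beta and 50 nM biotinylated H3K9me3 peptide was read by AlphaScreen. Buffer was PBS pH 7.4 with 0.01% Tween-20. Incubations ran 30 min at room temperature, with 10 ug/mL donor/acceptor beads.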
# G9a inh: G9a (human) methyltransferase inhibition; Q96KQ7; G9a H3K9 monomethylation, AlphaScreen, 2 h; Potency, µM (top dose mostly 102 µM), for the others: at the top dose activity, negative = inhibition, hits mostly inhibitors; 350,000 tested, 8.8% active; note: % is set by controls: 0 for no effect and ±100 for the full control effect; nearly all actives have a fitted effect of over 75% in size
# Target sequence (Q96KQ7 913-1193 limits assumed): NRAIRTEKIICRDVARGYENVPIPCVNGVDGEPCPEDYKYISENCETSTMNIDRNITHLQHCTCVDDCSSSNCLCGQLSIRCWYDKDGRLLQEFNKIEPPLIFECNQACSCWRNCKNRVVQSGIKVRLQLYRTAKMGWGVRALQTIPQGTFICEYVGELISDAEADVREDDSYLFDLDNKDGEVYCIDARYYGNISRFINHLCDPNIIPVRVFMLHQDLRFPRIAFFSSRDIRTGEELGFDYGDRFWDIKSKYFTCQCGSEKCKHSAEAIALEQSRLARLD
#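 Using a bead-based AlphaScreen, monomethylated H3K9 product from 2 h room-temperature reactions (G9a 20 nM, peptide 500 nM, SAM 20 uM) was detected with 0.5 ug/mL rabbit anti-H3K9me1 antibody.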
# JMJD2A Tudor inh: blocks the human JMJD2A Tudor domain; AlphaScreen JMJD2A-Tudor / H3K4me3 peptide binding; AID 504339; 390,000 tested, 4.4% active; Potency, µM (titrated, usually from 114 µM), for inactives: at the top dose activity change, negative = inhibition, actives largely listed as inhibitors; O75164; note: % is set by controls: 0 for no effect and ±100 for the full control effect; nearly all actives have a fitted effect of over 50% in size
# L3MBTL1 inh: blocks human L3MBTL1; Q9Y468; AlphaScreen L3MBTL1–H3K9me1 peptide binding; Potency, µM (titrated, usually from 57.1 µM), for the others: top-dose activity, negative = inhibition, usual class: inhibitors; 230,000 tested, 0.66% active; AID 485360; note: % is set by controls: 0 for no effect and ±100 for the full control effect; nearly all actives have a fitted effect of over 60% in size
#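 L3MBTL1 (50 nM) pre-complexed 30 min with biotinylated H3(1-15)K9me1 peptide (75 nM), then compounds added for 30 min at room temperature; AlphaScreen streptavidin donor/nickel chelate acceptor beads (10 ug/mL final) read after 30 min dark incubation.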
# * marks the source's active call; other numbers are inactive results; ? = inconclusive; · = no result given; ! = repeats disagree; [ ] = another dose, or the depositor's remark. In the library only some 12% were active in any assay of this set; here they are far more common. Calls come from the whole dose curve; as a rule, active = well fitted curve in the direction sought with a large enough effect; inconclusive = small, poorly fitted or top-dose-only effect, or another doubt; inactive = no such curve, though single readings can be large; an effect the other way counts as inactive or inconclusive. Potency is the fitted concentration of half-maximal effect.
SMILES,Sfp PPTase inh,BAZ2B inh,HP1b binding inh,G9a inh,JMJD2A Tudor inh,L3MBTL1 inh
CCCCOC(=O)c1ccc(NC(=O)CC2NCCNC2=O)cc1 (stereo not given),·,-10%,5%,4%[59 µM],-10%,·
C=CC(=O)Nc1ccc(CN2C(=O)N(c3c(Cl)c(OC)cc(OC)c3Cl)Cc3cnc(NCCCCN(CC)CC)nc32)cc1,·,·,?,·,56µM*,-12%
C=CC[C@@H]1C=C[C@@H](O/N=C(/C)CCC(=O)OC[C@@H]2O[C@H](C#Cc3ccccc3)C=C[C@@H]2Oc2ccc(C)cc2)[C@@H](CO)O1,9%,·,·,·,·,·
CCN1C(=O)/C(=C/C=C2\N(CC)c3cc(S(=O)(=O)N(C)C)ccc3N2c2ccccc2)SC1=S,?,8.9µM*,-17%,?,-31%[11.4 µM],?
COc1cc(S(=O)(=O)N2CCN(Cc3ccccc3)CC2)ccc1Br,0%,4%,18%,45µM*,-11%,-4%
Cc1ccc2c(c1)c1c3n2CCN(C(=O)C2CC2)C3CCC1 (stereo not given),?,?,-1%,40µM*,-34%,·
Oc1ccc(C(=S)N2CCCCCC2)cc1,56µM*,-1%[57.1 µM],-18%,32µM*,-32%,0%
Cc1c(NC(=O)Cc2ccc(Cl)cc2)cccc1-c1nc2cccnc2s1,·,-37%,-17%,?,-23%,·
Cc1ccc(NC(=S)N(CCN2CCOCC2)Cc2ccccc2F)cc1,10%,-16%,33%,22%[12.7 µM],3%,-23%
O=[N+]([O-])c1ccc(S(=O)(=O)N/N=C/c2ccsc2)cc1,4%,?,33%,45µM*,-15%,·
COn1c(-c2ccccc2)nc2c1CCc1c-2no[n+]1[O-],19%,6%,19%,14%[59 µM],-6%,·
COc1ccc(-n2c(Cn3nnc4ccccc43)nnc2SCC(=O)O)cc1,21%,·,29%,-7%[59 µM],-6%,1%
NS(=O)(=O)c1cc(C(=O)NC2CCSc3ccccc32)ccc1Cl (stereo not given),11%,?,2.2µM*,1.6µM*,0.79µM*,·
NNc1ncnc2sc3c(c12)CCC3,?,18µM*,-2%,-13%,22µM*,-18%
Cc1ccc(NC(=O)CSc2nnc(-c3ccco3)c(-c3ccco3)n2)cc1,8.9µM*,32µM*,?,?,56µM*,20µM*
CSc1nc2c(c(=O)[nH]c(=O)n2C)n1Cc1ccccc1Cl,8%,-3%,17%,·,-14%,-5%
C=CCn1c(Cc2ccc(OCC)cc2)nnc1SCC(N)=O,15%,7%,33%,-3%[12.7 µM],-6%,2%
Cc1nc(C(C)NC(=O)CCc2nnc(CCCc3ccccc3)o2)c(C)s1 (stereo not given),23%,-15%,40%,21%[12.7 µM],-2%,-1%
Cc1nc(NCCOc2ccccc2)sc1C(=O)Nc1ccccc1,-5%,-26%,25%,45µM*,-19%,0%
CC1=C(C(=O)Nc2ccccc2C)C(c2ccco2)n2ncnc2N1 (stereo not given),·,2%,20%[57 µM],-1%[59 µM],-3%,·
O=C(/C=C/c1ccccc1[N+](=O)[O-])c1ccc(F)cc1,-28%,-16%,6%,40µM*,-3%,-9%
CCOC(=O)c1c(N)sc(C(=O)Nc2ccccc2F)c1C,14%,-19%,17%,3%,-7%,-8%
CC1=NOC(=O)/C1=C\c1ccc(-c2ccc(Cl)cc2Cl)o1,45µM*,?,-17%,8.9µM*,?,-6%
O=C(CSc1nc(-c2ccco2)nc2cc(=O)[nH]n12)Nc1ccc(F)cc1,·,-25%,31%,-4%[59 µM],-4%,·
Cc1ccc(S(=O)(=O)N2CCN(C3CC4CCC3C4)CC2)cc1 (stereo not given),-27%,32µM*,32µM*,8.9µM*,14µM*,·
CCOc1ccc(-c2csc(/C(C#N)=C\c3ccc(O)c([N+](=O)[O-])c3)n2)cc1,79µM*,7.1µM*,35µM*,?,22µM*,?
